Source: PubChem (Broad Institute)
Vif imaging = HIV Vif inhibition; inhibition, % at 7.49 µM; AID 602346; HEK293T cells, Vif self-association by quenched fluorescence, imaging, 24 h; hit rate 0.35% among 340,000; in the data active = inhibition above about 50%, passing the limit was not always enough; inconclusive = no clear call, values can overlap the other calls; inactive = below about 31%
PfHsp90 yeast 2 = growth inhibition of yeast expressing Plasmodium Hsp90. inhibition, % at 9.4 µM. S. cerevisiae expressing PfHsp90, BacTiter-Glo ATP, 48 h; yeast lacking PDR1 and PDR3 efflux regulators. AID 504621. hit rate 0.32% among 310,000;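 active = every replicate shows inhibition above about 80%, whatever the replicate mean, limit read from the data; inconclusive = mean inhibition reaches the set limit but some replicate falls short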
MITF TRPM1 HTS = MITF TRPM1 promoter activation in melanoma cells; activation, % at 12.5 µM; SK-MEL-5 TRPM1-promoter luciferase, 24 h; % of positive control, neutral wells = 0; hit rate 0.75% among 300,000; AID 588334;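 active = mean activation of at least 80% with every replicate also reaching 80%; inconclusive = mean reaches 80% but some replicate falls short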
N-glyco inh = blocks N-linked glycosylation in D54 reporter cells. D54 ERlucT glycosylation luciferase reporter, 24 h; percent of 100 nM tunicamycin response. reporter increase, % at 12.5 µM. hit rate 0.23% among 360,000. AID 588692;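 active = mean luciferase reporter signal, scaled so untreated is 0 and the glycosylation-blocking control 100, at or above a set limit in every replicate; inconclusive = mean reaches the limit but not every replicate does; inactive = mean below the limit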;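 note: luciferase carries N-glycosylation sites so blocking glycosylation raises the light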
esBAF inh = blocks esBAF chromatin remodeling in mouse ES cells | reporter increase, % at 12.5 µM | AID 602393 | Bmi1-luciferase knock-in reporter, 24 h; 100% = twice the neutral-well signal | hit rate 2% among 350,000; in the data active = activation above about 40%; inconclusive = no clear call, values can overlap the other calls;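 note: a rise in the Bmi1 reporter signal indicates esBAF inhibition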
Wnt bcat act = activators of Wnt/beta-catenin signaling. activation, % at 9.35 µM. AID 743398. hit rate 1.2% among 300,000. Wnt/beta-catenin reporter cell assay, activator, plate reader; in the data active = activation above about 30%, passing the limit was not always enough; inconclusive = no clear call, values can overlap the other calls
Of the large screens only hits and unclear results are named; the others gave an inactive call. This is a sample that favours compounds with a hit; in the whole collection about 3% have one here.

CCOC(=O)c1c(CN2CCC(C)CC2)n(C)c2cc(Br)c(OC)cc12	Wnt bcat act 40 (no result: esBAF inh)
Clc1ccc(Sc2cnc3ccccc3n2)cc1	MITF TRPM1 HTS inconclusive, esBAF inh 45
N#CCSc1nc2ccccc2c(=O)n1CCCC(=O)NCc1ccco1	none
Cc1ccc(C)c2nc3sc(C(=O)N4CCOCC4)c(N)c3cc12	none (no result: esBAF inh)
Cc1ccc(O)c(-n2nc3ccccc3n2)c1	MITF TRPM1 HTS inconclusive, esBAF inh 43
CCCC1COC(Cn2cncn2)(c2ccc(C)cc2)O1 (stereo not given)	PfHsp90 yeast 2 99
CCN1C(=O)CCN(C2CCCC2)c2nc(Nc3ccc(C(=O)NC4CCN(C)CC4)cc3OC)ncc21	N-glyco inh 55, Wnt bcat act inconclusive
COc1cccc(NC(=O)Nc2ccc(CC(=O)O)cc2)c1	none
O=C/C(=C\Nc1ccccn1)c1nc2ccccc2o1	none (no result: Vif imaging, Wnt bcat act)
COc1ccc(OCc2nc3ccccc3[nH]2)cc1	none (no result: Wnt bcat act)
C/C(=N/NC(=O)Nc1ccccc1)c1ccc(C)cc1	none
COC(=O)c1ccc(NC(=O)NC2CCCCC2)cc1	none (no result: esBAF inh, Wnt bcat act)
O=C(Nc1nnc(-c2ccccc2F)s1)c1cccnc1	esBAF inh 60
CCCn1c(SCC(=O)Nc2nc3c(s2)CCCC3)nc2c1c(=O)n(C)c(=O)n2C	none (no result: PfHsp90 yeast 2, esBAF inh, Wnt bcat act)
COc1ccc2cc(-c3[nH]ncc3CN3CCCCO3)ccc2c1	esBAF inh 56
COc1ccc(-c2csc(-n3cccn3)n2)cc1	MITF TRPM1 HTS inconclusive, esBAF inh 67.9, Wnt bcat act 32.9
C[C@@H]1CCCCO[C@@H](CN(C)C(=O)Nc2ccccc2)[C@@H](C)CN([C@H](C)CO)C(=O)c2cc(NS(=O)(=O)c3ccccc3)ccc2O1	none (no result: Vif imaging, PfHsp90 yeast 2, MITF TRPM1 HTS, N-glyco inh, Wnt bcat act)
CS(=O)(=O)Nc1ccc(C2=NN(S(C)(=O)=O)C(c3ccc4nccnc4c3)C2)cc1 (stereo not given)	none (no result: PfHsp90 yeast 2)
O=C(Nc1ccc(NC(=O)C2CCCCC2)nc1)c1cccs1	Wnt bcat act 54.5 (no result: esBAF inh)
CC(=O)N1c2ccccc2Nc2ccccc21	none (no result: esBAF inh)
Fc1ccccc1N1CCN(c2nc3ccccc3n3nnnc23)CC1	none (no result: Vif imaging, Wnt bcat act)
Cc1ccc(NC(=O)c2cnc3ccccc3n2)cc1C	Wnt bcat act 42 (no result: MITF TRPM1 HTS)
Nc1ccc(Nc2nc(-c3ccncc3)cs2)cc1	MITF TRPM1 HTS 120
COc1ccc(-c2nc3ccc([N+](=O)[O-])cc3[nH]2)cc1	Vif imaging inconclusive, Wnt bcat act 50 (no result: esBAF inh)
Fc1ccc(N2CCN(/C=C/c3nnnn3-c3ccccc3)CC2)cc1	none
COc1ccc(NC(=O)[C@@H](NC(N)=O)C(C)C)cc1Cl	none (no result: esBAF inh)
Cc1nc(NC(=O)CN2CCOCC2)sc1-c1ccccc1	esBAF inh 50
O=C(c1cc2c(ccc3ccccc32)o1)N1CCCCC1	Wnt bcat act 38
Cc1nc2sc(-c3ccccc3)cc2c(=O)n1N	none
CNC(=O)CSc1ncnc2c1cnn2-c1ccccc1	none (no result: esBAF inh)
Nc1c2c(nc3sc4c(c13)CCCC4)-c1ccccc1CC2	Wnt bcat act 42.3 (no result: MITF TRPM1 HTS)
CCN(CC)CCN(C(=O)c1c(F)cccc1F)c1nc2cc(C)cc(C)c2s1	none (no result: esBAF inh)
COc1cc2c(O)c3c(c(-c4ccc5c(c4)OCO5)c2cc1OC)C(=O)OC3	none
CCOc1ccc(CCN2C(=S)N([C@@H](Cc3ccc(O)cc3)CN3CCC[C@@H]3CN3C(=S)NC[C@@H]3CC(C)C)C[C@@H]2CC(C)C)cc1	none (no result: PfHsp90 yeast 2, MITF TRPM1 HTS)
O=C(CC(SCc1ccco1)c1ccc(O)cc1)c1cccs1 (stereo not given)	esBAF inh 71.0 (no result: Vif imaging, Wnt bcat act)
Cc1ccc(-n2nnnc2C(Cl)(Cl)c2nnnn2-c2ccc(C)cc2)cc1	PfHsp90 yeast 2 128 (no result: esBAF inh)
CC(C)C[C@H]1CN=C(Nc2ccccc2)N1CC1CCCCCC1	none
Cc1ccc(O)c(CNc2cccc(C)n2)c1	none
CCc1nc(SCC(=O)NC2CCCC2)c2oc3ccccc3c2n1	none
COC(=O)c1ccc(NC(=O)c2cn(-c3ccccc3)nc2-c2ccncc2)cc1	PfHsp90 yeast 2 89 (no result: Wnt bcat act)
Cc1cc(C)c(C#N)c(N2CCSCC2)n1	Wnt bcat act 62
FC(F)(F)c1ccccc1Cc1c(-c2ccc(Cl)cc2)nc2ccc(Br)cn12	esBAF inh 42.4 (no result: Vif imaging, PfHsp90 yeast 2, MITF TRPM1 HTS)
O=C(c1ccc(Cl)c([N+](=O)[O-])c1)N(Cc1ccc(Cl)cc1)C1CCS(=O)(=O)C1 (stereo not given)	Wnt bcat act 47.0 (no result: esBAF inh)
CCCn1nnc(NC(=O)c2ccc3ccccc3c2)n1	MITF TRPM1 HTS 122 (no result: PfHsp90 yeast 2, esBAF inh)
Cc1nc2cc3nc(C)sc3cc2s1	MITF TRPM1 HTS inconclusive, esBAF inh 49.6 (no result: Wnt bcat act)
COC(=O)CN1C(=O)CSc2ncccc21	none (no result: Wnt bcat act)
COc1ccc(/C=C/C(=O)NC(=S)NNC(=O)c2cnccn2)cc1	PfHsp90 yeast 2 97 (no result: MITF TRPM1 HTS)
Cc1cc(C)c(NC(=O)COC(=O)C2=COCCO2)c(C)c1	none (no result: Vif imaging, PfHsp90 yeast 2, MITF TRPM1 HTS)
O=C1CC(N2CCN(c3nc4ccccc4s3)CC2)C(=O)N1Cc1cccs1 (stereo not given)	PfHsp90 yeast 2 104.6
Cc1n[nH]c(C)c1Sc1ccccc1N=Cc1cc(Cl)cc([N+](=O)[O-])c1O	none (no result: Wnt bcat act)
O=C(c1ccco1)N1CCN(C(=O)c2ccc(-c3ccccc3Cl)o2)CC1	MITF TRPM1 HTS inconclusive, esBAF inh 56.1
Nc1ccc(N=Nc2ccccc2)cc1[N+](=O)[O-]	esBAF inh 62
CCC(C)(C)NC(=O)C(C(C)C)N(CC1CCCO1)C(=O)CNS(=O)(=O)c1ccc(F)cc1 (stereo not given)	none (no result: MITF TRPM1 HTS)
CC1CCCC(C)N1C(=O)CSc1nnc(NC(=O)c2cccs2)s1 (stereo not given)	Vif imaging 108.5 (no result: PfHsp90 yeast 2, MITF TRPM1 HTS)
O=C(Nc1ccc(SC(F)F)cc1)c1ccccc1F	none (no result: esBAF inh)
CCCC(=O)OCC(=O)Nc1ccc(N=Nc2ccccc2)cc1	Wnt bcat act 50.8 (no result: esBAF inh)
O=C(CS(=O)(=O)c1cn(Cc2ccc(F)cc2)c2ccccc12)N1CCCCC1	none (no result: PfHsp90 yeast 2, MITF TRPM1 HTS)
CO[C@@H]1CN(C)C(=O)c2cc(NC(=O)c3cc(C)on3)ccc2OC[C@H](C)N(C)C[C@H]1C	none (no result: Vif imaging, PfHsp90 yeast 2, MITF TRPM1 HTS, N-glyco inh, Wnt bcat act)
COc1ccc(-c2noc(Cc3cccs3)n2)cc1	MITF TRPM1 HTS 119, esBAF inh 55
O=c1c2c3c(sc2nc2n1CCCC2)CCCC3	esBAF inh 48 (no result: Wnt bcat act)
COc1ccc(N2C(=O)CC(N3CCC(O)(c4ccc(Cl)cc4)CC3)C2=O)cc1 (stereo not given)	none (no result: Wnt bcat act)
